Assay outcomes: PubChem BioAssay, National Center for Advancing Translational Sciences (NCATS)
Sampled rows, rich in hits. Any-hit rate of the full collection: about 0.88%.
WRN inhibitor: WRN helicase (human) inhibition. WRN helicase unwinding, fluorescent forked duplex, kinetic. Potency, µM (highest dose often 114 µM), without a hit: top-dose activity change, negative = inhibition, usual class: inhibitors. 360,000 tested, 0.46% active. AID 651768; also: % is scaled to controls: 0 for no effect and ±100 for the full control effect; nearly all actives have a fitted effect of over 55% in size
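Primary qHTS, 1536-well format. 20 nM WRN + compound, 15 min RT; start with 100 nM forked fluorophore/quencher duplex, 2 mM ATP (final); kinetic read ex 525/em 598 nm.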
ERG Ets-DNA blk: blocks human ERG Ets domain binding to DNA. 370,000 tested, 0.028% active. fluorescence polarization, His-ERG Ets domain / labelled DNA. Potency, µM (doses to about 76.9 µM), without a hit: top-dose FP activity, negative = inhibition, actives largely listed as inhibitors. AID 624246. P11308; active = well fitted inhibition curve with a large enough effect in the polarisation, with a control signal flat; inconclusive = small, poorly fitted or top-dose-only effect, or effect the other way, or a change in a side signal; inactive = no such curve, though single readings can be large or run the other way; the % refers to the polarisation;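 also: polarization taken with two DNA probes labelled with fluorescein and Texas red; % of control where 0% means no effect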
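His-tagged ERG Ets domain (1 uM in the protein solution; 300mM KCl, 50mM Tris-HCl, 1mM EDTA, 1mM DTT, pH 7.5) received compound, then a probe mix of 5 nM fluorescein-DNA and 100nM Texas-615-DNA. Fluorescence polarization was read for both dyes.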
RECQ1 inh: inhibitors of human RECQ1 DNA helicase; Potency, µM (titrated, usually from 57.3 µM), without a hit: at the highest dose activity, negative = inhibition, usual class: inhibitors; 240,000 tested, 0.54% active; P46063; RECQ1 DNA unwinding, red fluorescence kinetic read; AID 2549;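 also: plate controls were vehicle for no effect and no enzyme for full effect; nearly all actives have a fitted effect of over 30% in size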
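RECQ1T1 50 nM; forked duplex (20 bp + 30-nt ss tails) 200 nM, ATP 2 mM final; pH 8.0, 2 mM MgCl2, 2.5 ug/ml poly(dI-dC); 15 min compound preincubation; discontinuous kinetic read over 2 h at RT.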
BLM inh: inhibitors of human Bloom syndrome helicase BLM | P54132 | AID 2528 | recombinant BLM DNA unwinding, fluorescence dequenching | Potency, µM (series often up to 56.1 µM), inactives show top-dose activity change, negative = inhibition, most hits filed as inhibitors | 350,000 tested, 0.2% active;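 also: plate controls were vehicle for no effect and no enzyme for full effect; nearly all actives have a fitted effect of over 35% in size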
Target sequence (P54132 whole entry, looked up): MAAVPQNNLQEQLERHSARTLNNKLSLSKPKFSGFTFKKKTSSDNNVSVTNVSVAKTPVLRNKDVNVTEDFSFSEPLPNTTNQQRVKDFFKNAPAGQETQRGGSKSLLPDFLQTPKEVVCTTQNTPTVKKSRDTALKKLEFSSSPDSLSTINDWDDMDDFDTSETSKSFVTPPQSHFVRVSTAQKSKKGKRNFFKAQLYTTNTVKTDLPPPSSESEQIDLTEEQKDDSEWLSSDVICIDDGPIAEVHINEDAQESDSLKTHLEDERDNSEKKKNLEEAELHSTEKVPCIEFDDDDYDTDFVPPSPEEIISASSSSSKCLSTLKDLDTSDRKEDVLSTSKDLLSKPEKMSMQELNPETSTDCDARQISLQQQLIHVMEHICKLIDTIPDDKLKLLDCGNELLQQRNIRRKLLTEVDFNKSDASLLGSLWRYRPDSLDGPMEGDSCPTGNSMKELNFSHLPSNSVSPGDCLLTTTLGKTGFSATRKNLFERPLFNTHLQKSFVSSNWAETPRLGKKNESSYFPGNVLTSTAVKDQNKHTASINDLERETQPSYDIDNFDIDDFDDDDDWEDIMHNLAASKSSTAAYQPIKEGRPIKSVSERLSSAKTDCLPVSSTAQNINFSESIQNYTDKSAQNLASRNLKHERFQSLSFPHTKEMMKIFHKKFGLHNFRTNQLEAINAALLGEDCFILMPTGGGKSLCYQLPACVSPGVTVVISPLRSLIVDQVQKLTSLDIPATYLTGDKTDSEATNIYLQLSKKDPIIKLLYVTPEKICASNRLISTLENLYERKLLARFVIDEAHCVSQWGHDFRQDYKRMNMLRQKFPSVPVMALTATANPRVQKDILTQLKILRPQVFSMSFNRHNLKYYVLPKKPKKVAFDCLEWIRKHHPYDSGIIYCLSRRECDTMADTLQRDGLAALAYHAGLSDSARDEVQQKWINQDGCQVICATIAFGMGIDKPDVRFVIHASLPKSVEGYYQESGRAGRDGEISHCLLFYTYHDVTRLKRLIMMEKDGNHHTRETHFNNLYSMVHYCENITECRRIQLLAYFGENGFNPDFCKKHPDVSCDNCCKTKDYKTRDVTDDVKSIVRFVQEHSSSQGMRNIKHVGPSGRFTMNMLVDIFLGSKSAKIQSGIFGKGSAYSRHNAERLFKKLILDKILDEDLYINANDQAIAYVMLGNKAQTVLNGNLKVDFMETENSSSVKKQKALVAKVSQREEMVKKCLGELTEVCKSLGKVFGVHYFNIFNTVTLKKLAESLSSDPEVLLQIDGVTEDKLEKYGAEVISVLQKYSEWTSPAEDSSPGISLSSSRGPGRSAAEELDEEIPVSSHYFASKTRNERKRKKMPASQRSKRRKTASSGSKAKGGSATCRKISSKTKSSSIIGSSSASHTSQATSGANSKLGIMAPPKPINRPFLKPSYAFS
APE1 inh: blocks human APE1 abasic DNA cleavage | 350,000 tested, 0.35% active | recombinant APE1, TAMRA/BHQ-2 abasic DNA cleavage fluorescence | P27695 | Potency, µM (highest dose often 65.8 µM), without a hit: at the highest dose activity change, negative = inhibition, usual class: inhibitors;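 also: plate controls were vehicle for no effect and reference inhibitor for full effect; nearly all actives have a fitted effect of over 55% in size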
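Incision of a quenched TAMRA/BHQ-2 THF abasic-site duplex (50 nM) by 0.75 nM APE1, after 15 min compound preincubation, measured as fluorescence increase over three 60 s reads. Values normalized to buffer, DMSO and NSC13755 control wells.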
KAT2A inh: GCN5L2 (KAT2A) acetyltransferase inhibition; Q92830; Potency, µM (doses to about 58.9 µM), without a hit: top-dose activity change, negative = inhibition, actives largely listed as inhibitors; AID 504327; 390,000 tested, 0.21% active; GCN5L2 HAT assay, ThioGlo1 CoA-SH fluorescence; also: % is scaled to controls: 0 for no effect and ±100 for the full control effect
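Compounds, pin-transferred from DMSO stocks, meet 20nM GCN5L2 for 15 min before the reaction begins with H3(1-25) peptide (75uM) and acetyl-CoA (70uM). Thiol-reactive ThioGlo1 reports CoA release over 20 min at room temperature.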
* = called active by the depositor; i = inactive; ? = inconclusive; . = no result given; [ ] = another dose, or the depositor's remark. Unless noted, calls follow the shape of the dose curve; as a rule, active = well fitted curve in the direction sought with a large enough effect; inconclusive = small, poorly fitted or top-dose-only effect, or another doubt; inactive = no such curve, though single readings can be large; an effect the other way counts as inactive or inconclusive. Potency is read from the fitted curve at half-maximal effect.

SMILES	WRN inhibitor	ERG Ets-DNA blk	RECQ1 inh	BLM inh	APE1 inh	KAT2A inh
C=CCN1C(=O)/C(=C/c2ccc(Br)s2)C(=O)NC1=S	56.2µM*	74.4%	.	-14.6%	32.3%	-24.2%
CC1(C)OC(c2ccccc2)=C/C(=C/C=C2C(=O)NC(=O)NC2=O)O1	?	147.1%	25.1µM*	-15.3%	-3.6%	-4.4%
COc1ccc(CN2C(=O)NC(=O)/C(=C\c3cccc(OC)c3OC)C2=O)cc1	?	0.7%	-6.4%	-4.8%	4.2%	-2.9%
COc1cccc(-n2c(O)c(C=NCCN3CCOCC3)c(=O)[nH]c2=O)c1	-1.5%	7.3%	-2.7%	-3.2%	-0.5%	14.1µM*
CC(=O)Oc1c2c(c(CC=C(C)C)c3c1C(=O)C1=CC4CC5C(C)(C)OC(C/C=C(\C)C(=O)O)(C4=O)[C@]15O3)OC(C)(CCC=C(C)C)C=C2 (some centres undefined)	.	.	?	22.4µM*	-1.4%	15.8µM*
CN1C(=O)/C(=C\c2ccc(N3CCCCC3)o2)C(=O)NC1=S	-17.9%	2.8%	-10.2%	-1.3%	5.7%	-2.3%
O=C1NC(=O)C(=Cc2ccco2)C(=O)N1	?	-4.9%	.	.	.	.
NCC1OC(O[C@@H]2[C@H](O)[C@@H](OC3C(O)C(N)CC(N)C3OC3OC(CO)C(O)C(O)C3N)O[C@@H]2CO)C(N)C(O)C1O (some centres undefined)	.	.	-13.5%	.	1.6%	.
C[C@H]1CC[C@]2(NC1)O[C@H]1C[C@H]3[C@@H]4CC[C@H]5C[C@@H](O)CC[C@]5(C)[C@H]4CC[C@]3(C)[C@H]1[C@@H]2C	.	.	.	.	-4.0%	.
Nc1ccc(Cl)cc1C(=O)c1ccccc1	-6.7%	10.3%	i	-5.7%	?	-4.8%
CN1C[C@H](C(=O)N[C@]2(C)O[C@@]3(O)[C@H]4CCCN4C(=O)[C@H](Cc4ccccc4)N3C2=O)C[C@H]2c3cccc4[nH]cc(c34)C[C@@H]21	.	.	-6.7%	-15.4%	-8.0%	.
C[N+]1([O-])[C@@H]2CC[C@H]1CC(OC(=O)C(CO)c1ccccc1)C2 (some centres undefined)	.	.	.	.	4.7%[21 µM]	.
Cc1ccc(N2C(=O)NC(=O)/C(=C/c3ccc(OC(=O)c4cccs4)cc3)C2=O)cc1	50.1µM*	-7.9%	-7.3%	-1.5%	-4.8%	-18.1%
CCN1C(=O)/C(=C\c2ccc([N+](=O)[O-])s2)C(=O)NC1=S	.	.	?	?	?	8.91µM*
CC/C(CC(c1ccccc1)c1c(O)c2ccccc2oc1=O)=N\NC(N)=S (centres undefined)	-22.4%	0.0%	-4.3%	-5.8%	25.1µM*	-2.7%
Cc1ccc(N2C(=O)/C(=C/c3ccc(CN(CCC#N)S(C)(=O)=O)o3)C(=O)NC2=S)cc1C	.	.	25.1µM*	-17.0%	?	-13.5%
CCNc1cc(N2CCN(C)CC2)ccc1[N+](=O)[O-]	7.4%[57.1 µM]	1.2%	17.9%	26.9%	6.0%	-7.8%
O=C1NC(=S)N(c2ccc(F)cc2)C(=O)/C1=C\c1ccoc1	?	77.4%	31.6µM*	-17.2%	?	?
Cc1ncc(CN2CCCC(C(=O)c3cccc(OC(C)C)c3)C2)s1 (centres undefined)	4.3%	-7.7%	i	-2.5%	-1.5%	20µM*
CCOC(=O)N(C)C(=O)CSP(=S)(OCC)OCC	.	.	-1.5%	-3.2%	-6.8%	0.0%
O=C(CN1CCCC1)Nc1ccc(Cl)cc1C(=O)c1ccccc1	7.9%	12.6µM*	-6.0%	-1.4%	-7.8%	-10.0%
COc1ccc(CCn2c(NN=C3CCCCC3)nc3c2c(=O)[nH]c(=O)n3C)cc1	-5.0%	2.4%	?	-9.9%	-3.3%	-5.8%
COc1cc(N2CCOCC2)ccc1/C=C1\C(=O)NC(=O)N(Cc2ccc3c(c2)OCO3)C1=O	50.1µM*	23.5%	-2.4%	-3.9%	4.2%	-16.9%
COC(=O)[C@]1(C)CC[C@@]2(C)CC[C@@]3(C)C4=CC=C5C(=CC(=O)C(O)=C5C)[C@@]4(C)CC[C@@]3(C)C2C1 (some centres undefined)	.	.	-6.3%	-3.8%	4.0%	-16.5%
CCCCCCCCCC[n+]1cccc([C@@H]2CCCN2C)c1	.	.	-14.2%	-7.6%	12.1%	8.91µM*
Cc1[nH]cnc1CCN	.	.	i	-6.8%	1.1%	.
